Here are results for three compounds from PubChem BioAssay AID2284102 (EPA ToxCast).

The structures appear in SMILES notation. Records with an inconclusive call do not appear. Activity calls are given as the source filed them. How the source made its calls: active means hit-call score of the fitted dose curve at least 0.9, where 1 is the maximum; inconclusive means response in the unintended direction; inactive means score below 0.9.

The AC50 is the concentration at which the activity in the assay is half-maximal.

Tyrosine-protein kinase Lyn (Homo sapiens), sequence (P07948 whole entry, looked up): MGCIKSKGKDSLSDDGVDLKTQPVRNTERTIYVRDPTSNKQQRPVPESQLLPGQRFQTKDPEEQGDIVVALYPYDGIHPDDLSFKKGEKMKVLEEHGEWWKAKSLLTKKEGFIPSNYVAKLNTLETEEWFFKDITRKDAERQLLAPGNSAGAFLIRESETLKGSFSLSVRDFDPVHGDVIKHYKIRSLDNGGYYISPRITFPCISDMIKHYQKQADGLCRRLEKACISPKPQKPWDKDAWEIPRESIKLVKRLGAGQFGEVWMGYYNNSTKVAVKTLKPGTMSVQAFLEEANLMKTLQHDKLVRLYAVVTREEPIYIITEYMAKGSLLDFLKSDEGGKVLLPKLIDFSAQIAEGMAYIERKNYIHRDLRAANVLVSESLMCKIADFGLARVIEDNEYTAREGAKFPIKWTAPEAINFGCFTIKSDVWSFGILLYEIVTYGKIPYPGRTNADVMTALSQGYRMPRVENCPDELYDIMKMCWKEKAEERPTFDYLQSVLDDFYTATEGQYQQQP

The assay has as its target Tyrosine-protein kinase Lyn (Homo sapiens) (UniProt P07948). Kind of assay: ERF_FR_ENZ_hLYN: Eurofins (ERF) Enzymatic Radiometric [Km ATP] KinaseProfiler LeadHunter Assay for human LYN Tyrosine Kinase. As to the method: ERF_FR_ENZ_hLYN is a biochemical, single-readout assay that uses extracted gene-proteins in a cell-free assay. Measurements were taken 0.5 hour after chemical dosing in a 96-well plate. See LYN (B) Human TK Kinase Enzymatic HTRF Assay [Km ATP], Cerep.ERF_FR_ENZ_hLYN is an assay component calculated from the ERF_FR_ENZ_hLYN assay. It is designed to measure enzyme activity using a type of enzyme reporter as detected by fluorescence intensity with HTRF technology.Data from the assay component ERF_FR_ENZ_hLYN was analyzed at the assay endpoint, ERF_FR_ENZ_hLYN, in the positive analysis fitting direction relative to DMSO as the negative control and baseline of activity. Using a type of enzyme reporter, loss-of-signal activity can be used to understand changes in enzymatic activity as they relate to gene LYN. To generalize the intended target to other relatable targets, this assay endpoint is annotated to the kinase intended target family, where the subfamily is non-receptor tyrosine kinase.
Lyn (h) is incubated with 50 mM Tris pH 7.5, 0.1 mM EGTA, 0.1 mM Na3VO4, 0.1% […], 0.1 mg/mL poly(Glu, Tyr) 4:1, 10 mM MgAcetate and [gamma-33P]-ATP (specific activity and concentration as required). The reaction is initiated by the addition of the Mg/ATP mix. After incubation for 40 minutes at room temperature, the reaction is stopped by the addition of phosphoric acid to a concentration of 0.5%. An aliquot of the reaction is then spotted onto a filter and washed four times for 4 minutes in 0.425% phosphoric acid and once in methanol prior to drying and scintillation counting.Compound should be supplied in 100% DMSO.We require a stock solution at a concentration of at least 50x higher than the Final Assay Concentration of your cpd. A 10mM stock is also acceptable.When ordering fewer than 60 kinase assays, we need 120uL of 50x concentrated stock. For more than 60 assays, we need 420 uL of 50xcc stock. Please apply the conversion if you provide 10mM stock solution or compounds in powder form (pre-weighed is required) From 50 cpds supplied as solids, the TAT will be extended.
As for `COc1cc(CCC(=O)CC(=O)CCc2ccc(O)c(OC)c2)ccc1O`, the AC50 is 2.36 µM (active).

`COc1cc(/C=C/C(=O)CC(=O)/C=C/c2ccc(O)c(OC)c2)ccc1O`: the concentration at half-maximal activity (AC50) was 0.0246 µM (active).

With `O=C(/C=C/c1ccc(O)cc1)CC(=O)/C=C/c1ccc(O)cc1`, the AC50 is 2.6 µM (active).
